According to PubChem BioAssay (NCI):
About 79,000 compounds went through this panel and 15% of them were active in at least one assay; those are over-represented in the sample as a whole. Calls of active or inactive are those of the source. Rule as the data show it: active = growth inhibition above about 70%; inactive = the rest.

Experiments:
[1] = NCI Yeast Anticancer Drug Screen. Data for the rad52 strain (AID 147);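 also: 0% = growth of vehicle-treated control cultures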; settings: S. cerevisiae rad52 mutant growth inhibition, stronger effect = higher value
How it was run: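 Genetically altered yeast (DNA damage repair defect) treated with compound; inhibition calculated relative to vehicle.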

[2] = NCI Yeast Anticancer Drug Screen. Data for the wt1 strain (AID 149);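 also: 0% = growth of vehicle-treated wt1 cultures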; settings: S. cerevisiae wt1 strain (SPY 50644) growth inhibition, stronger effect = higher value
How it was run: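 Each compound is tested on wt1 yeast and the loss of growth versus vehicle gives the inhibition value.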

[3] = NCI Yeast Anticancer Drug Screen. Data for the rad50EPP+ strain (AID 151);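 also: 0% = growth of vehicle-treated control cultures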; settings: S. cerevisiae rad50 mutant strain, stronger effect = higher value
How it was run: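 Strain rad50EPP+; compound exposure; % growth inhibition vs vehicle.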

[4] = NCI Yeast Anticancer Drug Screen. Data for the mgt1 strain (AID 153); settings: S. cerevisiae mgt1 mutant growth inhibition, stronger effect = higher value
How it was run: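 Read-out: yeast growth inhibition vs vehicle control. Strain mgt1, drawn from a panel altered in DNA damage repair or cell cycle control.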

[5] = NCI Yeast Anticancer Drug Screen. Data for the rad50 strain (AID 155);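 also: 0% = growth of vehicle-only cultures of the same strain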; settings: S. cerevisiae rad50 strain growth inhibition, stronger effect = higher value
How it was run: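 Vehicle-treated cultures provide the reference for the growth inhibition reported for compound-exposed, repair-deficient yeast.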

[6] = NCI Yeast Anticancer Drug Screen. Data for the mec2-1 strain (AID 157); settings: S. cerevisiae mec2-1 strain, stronger effect = higher value
How it was run: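 Cells of the genetically defined mec2-1 yeast strain are incubated with test compound. Inhibition of growth is calculated against vehicle-treated controls.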

[7] = NCI Yeast Anticancer Drug Screen. Data for the rad14 strain (AID 159);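 also: 0% = growth of vehicle-treated control cultures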; settings: S. cerevisiae rad14 strain growth inhibition, stronger effect = higher value
How it was run: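 Inhibition of growth is reported for a repair-deficient yeast mutant following compound treatment, calculated relative to cultures that received vehicle.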

[8] = NCI Yeast Anticancer Drug Screen. Data for the sgs1 mgt1 strain (AID 161);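 also: 0% = growth of cultures given vehicle only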; settings: S. cerevisiae sgs1 mgt1 strain, stronger effect = higher value
How it was run: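 Inhibition of yeast growth, normalised to vehicle-treated controls, is reported for a strain bearing genetic alterations in DNA damage repair.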

[9] = NCI Yeast Anticancer Drug Screen. Data for the CLN2oe strain (AID 163);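 also: 0% = growth of vehicle-only control cultures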; settings: S. cerevisiae CLN2oe strain, stronger effect = higher value
How it was run: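 Strain altered in cell-cycle control, incubated with compound; growth compared to solvent-treated controls.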

[10] = NCI Yeast Anticancer Drug Screen. Data for the cln2 rad14 strain (AID 165);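 also: 0% = growth equal to vehicle treated cultures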; settings: S. cerevisiae cln2 rad14 strain, stronger effect = higher value
How it was run: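 The screen exposed genetically defined yeast (cln2 rad14) to test compounds and scored growth inhibition relative to vehicle-treated controls.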

[11] = NCI Yeast Anticancer Drug Screen. Data for the bub3 strain (AID 167); settings: S. cerevisiae bub3 mutant strain, stronger effect = higher value
How it was run: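 Mutant yeast screening strain plus compound; vehicle-treated cultures serve as the 0% inhibition reference.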

[12] = NCI Yeast Anticancer Drug Screen. Data for the wt2 strain (AID 169); settings: S. cerevisiae wt2 strain growth inhibition, stronger effect = higher value
How it was run: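 Steps: yeast strain treated with compound; growth recorded; inhibition calculated relative to cultures given vehicle alone.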

[13] = NCI Yeast Anticancer Drug Screen. Data for the mlh1 strain (AID 171);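 also: 0% = growth of vehicle-treated control cultures of the same strain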; settings: S. cerevisiae mlh1 strain growth inhibition, stronger effect = higher value
How it was run: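 Yeast screen: mutant strain plus compound, growth scored against vehicle control wells.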

[14] = NCI Yeast Anticancer Drug Screen. Data for the sgs1 strain (AID 173);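 also: 0% = growth of vehicle-only control cultures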; settings: S. cerevisiae sgs1 mutant, stronger effect = higher value
How it was run: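 Inhibition of yeast growth served as the measure. The mutant strain was treated with each compound, and growth was normalised to cultures receiving vehicle alone.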

[15] = NCI Yeast Anticancer Drug Screen. Data for the mlh1 rad18 strain (AID 175); settings: S. cerevisiae mlh1 rad18 strain growth inhibition, stronger effect = higher value
How it was run: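 Compound-treated yeast growth, normalised to vehicle controls. Strain bears defined DNA repair mutations.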

[16] = NCI Yeast Anticancer Drug Screen. Data for the rad18 strain (AID 177); settings: S. cerevisiae rad18 mutant growth inhibition, stronger effect = higher value
How it was run: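 Inhibition values reflect reduced yeast growth compared with vehicle-treated controls, using a strain engineered with a DNA damage repair defect.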

[17] = at 5.0 µM (retest, dose inferred, filed as 0.5)
[18] = at 50.0 µM (retest, dose inferred, filed as 5.0)

Measured: growth inhibition

NC1=NS(=O)(=O)N=C(N)C1=Cc1ccc([N+](=O)[O-])o1
inactive: [1]; at 1.2 µM -23% | [1]; at 3.7 µM -14% | [1]; at 11.0 µM 20% | [2]; at 1.2 µM -20% | [2]; at 3.7 µM -11% | [2]; at 11.0 µM -6% | [2]; at 33.0 µM -18% | [3]; at 1.2 µM 0% | [3]; at 3.7 µM 18% | [3]; at 11.0 µM 64% | [4]; at 1.2 µM 7% | [4]; at 3.7 µM 16% | [4]; at 11.0 µM 12% | [4]; at 33.0 µM 33% | [5]; at 1.2 µM 6% | [5]; at 3.7 µM 21% | [5]; [17] 3% | [5]; at 11.0 µM 42% | [6]; at 1.2 µM -20% | [6]; at 3.7 µM -25% | [6]; [17] -20% | [6]; at 11.0 µM -15% | [6]; at 33.0 µM 10% | [6]; [18] 14% | [7]; at 1.2 µM -7% | [7]; at 3.7 µM -8% | [7]; at 11.0 µM -9% | [7]; at 33.0 µM 1% | [8]; [17] -6% | [8]; [18] 43% | [9]; at 1.2 µM 9% | [9]; at 3.7 µM 0% | [9]; at 11.0 µM -11% | [9]; at 33.0 µM 13% | [10]; [17] -16% | [10]; [18] 25% | [11]; at 1.2 µM 8% | [11]; at 3.7 µM -11% | [11]; [17] 5% | [11]; at 11.0 µM -22% | [11]; at 33.0 µM -27% | [11]; [18] 47% | [11]; at 50.0 µM 68.5% | [12]; at 1.2 µM -41% | [12]; at 3.7 µM -34% | [12]; at 11.0 µM -22% | [12]; at 33.0 µM -6% | [13]; at 1.2 µM -7% | [13]; at 3.7 µM -6% | [13]; at 11.0 µM 2% | [13]; at 33.0 µM 33% | [14]; at 1.2 µM -15% | [14]; at 3.7 µM -10% | [14]; at 11.0 µM 18% | [14]; at 33.0 µM 45% | [15]; [17] 3% | [16]; at 1.2 µM 11% | [16]; at 3.7 µM 17%
active: [1]; at 33.0 µM 82% | [1]; at 100.0 µM 97% | [2]; at 100.0 µM 98% | [3]; at 33.0 µM 88% | [3]; at 100.0 µM 97% | [4]; at 100.0 µM 99% | [5]; at 33.0 µM 78% | [5]; [18] 77% | [5]; at 50.0 µM 88% | [5]; at 100.0 µM 97% | [6]; at 50.0 µM 93.8% | [6]; at 100.0 µM 98% | [7]; at 100.0 µM 97% | [8]; at 50.0 µM 92.7% | [9]; at 100.0 µM 99% | [10]; at 50.0 µM 74.7% | [11]; at 100.0 µM 98% | [12]; at 100.0 µM 98% | [13]; at 100.0 µM 98% | [14]; at 100.0 µM 98% | [15]; [18] 84% | [15]; at 50.0 µM 88.8% | [16]; at 11.0 µM 71% | [16]; at 33.0 µM 89% | [16]; at 100.0 µM 98%

Cn1ccnc1Oc1ccc(Cl)cc1
active: [1]; at 100.0 µM 97% | [2]; at 100.0 µM 97% | [4]; at 100.0 µM 98% | [5]; at 33.0 µM 76% | [5]; [18] 83% | [5]; at 50.0 µM 81.2% | [5]; at 100.0 µM 97% | [6]; at 100.0 µM 97% | [7]; at 100.0 µM 98% | [9]; at 100.0 µM 93% | [11]; at 100.0 µM 97% | [12]; at 33.0 µM 78% | [12]; at 100.0 µM 99% | [13]; at 100.0 µM 98% | [14]; at 33.0 µM 83% | [14]; at 100.0 µM 98% | [15]; [18] 74% | [15]; at 50.0 µM 89.2% | [16]; at 100.0 µM 97%
inactive: [1]; at 1.2 µM -7% | [1]; at 3.7 µM -11% | [1]; at 11.0 µM 7% | [1]; at 33.0 µM 61% | [2]; at 1.2 µM 1% | [2]; at 3.7 µM 5% | [2]; at 11.0 µM 22% | [2]; at 33.0 µM 50% | [3]; at 1.2 µM -5% | [3]; at 3.7 µM -22% | [3]; at 11.0 µM 0% | [3]; at 33.0 µM 30% | [3]; at 100.0 µM 37% | [4]; at 1.2 µM -4% | [4]; at 3.7 µM -5% | [4]; at 11.0 µM 0% | [4]; at 33.0 µM 15% | [5]; at 1.2 µM -9% | [5]; at 3.7 µM -9% | [5]; [17] -121% | [5]; at 11.0 µM 3% | [6]; at 1.2 µM -2% | [6]; at 3.7 µM 0% | [6]; [17] -46% | [6]; at 11.0 µM 4% | [6]; at 33.0 µM 17% | [6]; [18] 26% | [6]; at 50.0 µM 58.3% | [7]; at 1.2 µM -5% | [7]; at 3.7 µM 4% | [7]; at 11.0 µM 26% | [7]; at 33.0 µM 46% | [8]; [17] -61% | [8]; [18] 37% | [8]; at 50.0 µM 32.1% | [9]; at 1.2 µM -8% | [9]; at 3.7 µM -3% | [9]; at 11.0 µM -2% | [9]; at 33.0 µM 16% | [10]; [17] -52% | [10]; [18] -6% | [10]; at 50.0 µM -55.4% | [11]; at 1.2 µM -6% | [11]; at 3.7 µM -3% | [11]; [17] -65% | [11]; at 11.0 µM 0% | [11]; at 33.0 µM 25% | [11]; [18] 55% | [11]; at 50.0 µM 38.1% | [12]; at 1.2 µM -7% | [12]; at 3.7 µM 7% | [12]; at 11.0 µM 30% | [13]; at 1.2 µM -11% | [13]; at 3.7 µM -4% | [13]; at 11.0 µM 0% | [13]; at 33.0 µM 45% | [14]; at 1.2 µM -15% | [14]; at 3.7 µM -5% | [14]; at 11.0 µM 15% | [15]; [17] -131% | [16]; at 1.2 µM -7% | [16]; at 3.7 µM -1% | [16]; at 11.0 µM 6% | [16]; at 33.0 µM 55%
